The record followed here is PubChem BioAssay (NCI).

Assay [1] can be described thus: NCI Yeast Anticancer Drug Screen. Data for the rad50 strain (AID 155).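 Further: 0% = growth of vehicle-only cultures of the same strain.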 As to conditions: S. cerevisiae rad50 strain growth inhibition; at 50.0 µM; active compounds read high. The procedure, abridged:
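Cells are treated with compound, grown, and their growth is then scored against vehicle-only cultures of the same repair-deficient yeast strain.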

Assay [2] can be described thus: NCI Yeast Anticancer Drug Screen. Data for the mec2-1 strain (AID 157). The following applies: S. cerevisiae mec2-1 strain, at 50.0 µM, active compounds read high. Put shortly: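 mec2-1 yeast strain, carrying an alteration in DNA damage repair or cell cycle control, was exposed to compounds; growth inhibition was measured relative to vehicle-treated controls.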
Assay [3] in a line: NCI Yeast Anticancer Drug Screen. Data for the sgs1 mgt1 strain (AID 161).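 Further: 0% = growth of cultures given vehicle only.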 The following applies: S. cerevisiae sgs1 mgt1 strain, at 50.0 µM, active compounds read high. The procedure, abridged:
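Compounds are added to genetically altered yeast, and growth is compared with cultures given vehicle alone to give percent inhibition.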

Assay [4] can be described thus: NCI Yeast Anticancer Drug Screen. Data for the cln2 rad14 strain (AID 165).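 Further: 0% = growth equal to vehicle treated cultures.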 As to conditions: S. cerevisiae cln2 rad14 strain, at 50.0 µM, active compounds read high. The procedure, abridged: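 Yeast carrying cln2 and rad14 alterations (cell cycle control and DNA damage repair) were exposed to compounds. Growth inhibition was measured against vehicle-treated controls.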

Assay [5] in a line: NCI Yeast Anticancer Drug Screen. Data for the bub3 strain (AID 167). The following applies: S. cerevisiae bub3 mutant strain, at 50.0 µM, active compounds read high. The procedure, abridged:
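Part of a panel of yeast mutants defective in DNA damage repair or cell cycle regulation. Each strain is grown with compound, and inhibition is calculated relative to solvent-treated cultures.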

Assay [6] is described as follows: NCI Yeast Anticancer Drug Screen. Data for the mlh1 rad18 strain (AID 175). The following applies: S. cerevisiae mlh1 rad18 strain growth inhibition; at 50.0 µM; active compounds read high. Put shortly: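 Growth inhibition of the yeast strain was measured after compound exposure and expressed relative to vehicle-treated controls. The strain carries defined defects in DNA damage repair.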

About 79,000 compounds went through this panel and 15% of them were active in at least one assay; those are over-represented in the sample as a whole. A number with no mark means an inactive call. Calls of active or inactive are those of the source. No stated cut-off is given here; in the data, active means growth inhibition above about 70%; inactive means the rest.

With `CC(NC(=O)c1ccccc1)c1ccc[nH]1` (stereo not given), the growth inhibition in assay [1] was 8.75%; in assay [2] it was -9.2%; in assay [3] it was 0.05%; in assay [4], -15.2%; in assay [5], -25.6%; in assay [6], -0.15%.
With `CCOC(=O)c1cn2c(nc1=O)N[C@H]1CCCC[C@@H]12`, the growth inhibition is 37.8% in assay [1]; 11.1% in assay [2]; 0.4% in assay [3]; -2.45% in assay [4]; 8.4% in assay [5]; -1% in assay [6].
With `COc1ccccc1N=Nc1c(O)n(-c2ccccc2C)c(=S)n(-c2ccccc2OC)c1=O`, the growth inhibition in assay [1] is 38.4%; in assay [2] it was -9.7%; in assay [3], 19.1%; in assay [4] it was -12.8%; in assay [5], -3.95%; in assay [6] it was 3.2%.
Turning to `CCOC(=O)C1SC(=Nc2ccc(Cl)cc2Cl)N=C1C` (stereo not given), the growth inhibition is -0.75% in assay [1]; -10.3% in assay [2]; 4.4% in assay [3]; -19.2% in assay [4]; -2.85% in assay [5]; -10.8% in assay [6].
`Cc1cccc(C(C)C)c1NC(=O)/C(Cc1c([N+](=O)[O-])cccc1[N+](=O)[O-])=N/NC(=O)CC#N`: the growth inhibition was -0.15% in assay [1]; -3.6% in assay [2]; 13.8% in assay [3]; 11.2% in assay [4]; -23.2% in assay [5]; 4.8% in assay [6].
In the case of `CC(Nc1ccc(Br)cc1[N+](=O)[O-])C(=O)O` (stereo not given), the growth inhibition in assay [1] was 22.1%; in assay [2], 11.6%; in assay [3] it was 58.2%; in assay [4], 19.1%; in assay [5], 30.8%; in assay [6], 6.95%.
Take `CCOC(=O)c1cc2c(ccc3cc(C(=O)OCC)[nH]c32)[nH]1`: the growth inhibition in assay [1] is 21.9%; in assay [2], 26.1%; in assay [3] it was 26.8%; in assay [4], 4.2%; in assay [5], 24.4%; in assay [6], -11.3%.
`O=S(=O)(NC1CCC(CC2CCCCC2)CC1)c1ccccc1` (stereo not given): the growth inhibition in assay [1] is 81% (active); in assay [2], 42%; in assay [3], 47.5%; in assay [4], 40%; in assay [5], 88.4% (active); in assay [6], 82.5% (active).
Take `CCOc1ccc(NC(=S)N/C=C(/C#N)C(N)=O)cc1`: the growth inhibition was -13.6% in assay [1]; -26.4% in assay [2]; -15.3% in assay [3]; -14.2% in assay [4]; -16.9% in assay [5]; -3.5% in assay [6].
With `CN(C)c1ncnc2c1ncn2C1OC(CO)C(N)C1O` (stereo not given), the growth inhibition in assay [1] is 19.2%; in assay [2] it was 3%; in assay [3], 26.1%; in assay [4], 0.55%; in assay [5], 28.5%; in assay [6] it was 20.6%.
As to `CCSC(C#N)C(C)=O` (stereo not given), the growth inhibition was 34.9% in assay [1]; 22.1% in assay [2]; 56.4% in assay [3]; 38.5% in assay [4]; 39% in assay [5]; 42.6% in assay [6].
As to `N#C/C(=N\NC(=O)c1ccccc1Cl)c1ccccc1Cl`, the growth inhibition in assay [1] was 89.5% (active); in assay [2] it was 79.3% (active); in assay [3], 83% (active); in assay [4], 82.2% (active); in assay [5], 67.3%; in assay [6] it was 77.8% (active).
On to `CCc1cc(CCC(=O)Nc2ccccc2[N+](=O)[O-])[nH]c(=S)n1`, for which the growth inhibition in assay [1] was -10.6%; in assay [2], -20.8%; in assay [3], 11.3%; in assay [4], 12%; in assay [5] it was -14.3%; in assay [6] it was -11.2%.
In the case of `CCN(CC)c1ccc(/C=C2\SC(=S)NC2=O)cc1`, the growth inhibition was 2.95% in assay [1]; 4.65% in assay [2]; 27.6% in assay [3]; 9.95% in assay [4]; 9.35% in assay [5]; 7.75% in assay [6].
For `CNC(=O)CN(CC(=O)NC)C(=O)NC`, the growth inhibition in assay [1] is 9.95%; in assay [2], 7.3%; in assay [3], -18%; in assay [4], -3.65%; in assay [5] it was -2.35%; in assay [6], 1.55%.
For `C/C(=N/N=C(N)N)c1cnn(C(=N)N)c1C`, the growth inhibition in assay [1] is 15.3%; in assay [2] it was 13.3%; in assay [3], 18.2%; in assay [4], 19.4%; in assay [5] it was 20.9%; in assay [6], 28.4%.
Turning to `CC(=O)c1ccccc1`, the growth inhibition is 1.4% in assay [1]; -12.9% in assay [2]; -16.1% in assay [3]; -5.7% in assay [4]; -18.2% in assay [5]; -23.8% in assay [6].
`NC(N)=N/N=C(\c1nc2ccc([N+](=O)[O-])cc2[nH]c1=O)C(O)c1ccc([N+](=O)[O-])cc1` (stereo not given): the growth inhibition in assay [1] was -16%; in assay [2], -24.9%; in assay [3], -16.6%; in assay [4], -24.1%; in assay [5] it was -6.7%; in assay [6], 1.85%.
With `COC(=O)C1C(O)C(C)C(O)OC1C(C)C(O)C(C)/C=C\C=C(/C)C(=O)Nc1c(C)c(OC(C)=O)c2c(c1O)C(=O)C(C)=C1OCOC(/C(C)=C/C(C)=O)=C12` (stereo not given), the growth inhibition in assay [1] is 14.6%; in assay [2], 8.3%; in assay [3] it was 9.8%; in assay [4], 13.4%; in assay [5] it was 14%; in assay [6] it was 17.6%.
As for `OCC1OC(n2c(=S)[nH]c3ccccc32)C(O)C1O` (stereo not given), the growth inhibition is 9.4% in assay [1]; -0.9% in assay [2]; 5.4% in assay [3]; 1.2% in assay [4]; 4.4% in assay [5]; 7.4% in assay [6].
